Experimental findings from PubChem BioAssay are described below.

Experiment [1] can be described thus: HUVEC growth inhibition – cell-based, human, primary screen (AID 575;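 active means viability at or below 30% in both replicate assays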;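 further: 100% = median of untreated cell wells with 0.1% DMSO on each plate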). The settings on record: HUVEC proliferation, CellTiter-Glo luminescence, 72 h; at 10 µM; stronger effect = lower value. A general note: ATP-based viability assays read luminescence as a measure of living cells.
A short description of experiment [2]: growth inhibitors of H69AR lung tumor, primary screen, human, duplicate replicates (AID 580).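 Further: 100% = mean luminescence of untreated wells and 0% = no signal.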 The settings on record: H69AR lung tumor cells viability, ATP luminescence, 72 h; at 10 µM; stronger effect = lower value.
Experiment [3] can be described thus: reversal of MRP1-mediated doxorubicin resistance, pilot screen, H69AR cells, doxorubicin co-treatment (AID 601;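 active means viability loss from added drug above about 55%, and viability with drug at most 40%, in both replicates, limit read from the data, passing the limit was not always enough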). The settings on record: CellTiter-Glo, 72 h, at 10 µM; for differential viability (reversal): stronger effect = higher value.
The nature of experiment [4]: 384-well plate pilot, post-Golgi transport modulator project, inhibition of yeast transport mutant growth (AID 636; in the data active means inhibition above about 31%). The settings on record: absorbance 615 nm, about 18 h, stronger effect = higher value.
Experiment [5] is described as follows: growth suppression of yeast trafficking mutant, preliminary HTS, modulators of trafficking downstream of Golgi apparatus project, 1536-format plate, OD 615 nm (AID 637; in the data active means inhibition above about 30%). The settings on record: yeast transport mutant growth, absorbance 615 nm, 18 h; stronger effect = higher value.
Experiment [6] can be described thus: OD615 S. cerevisiae growth inhibition, permissive medium, pilot counter-assay, permissive growth control for S. cerevisiae lifespan shortening project (AID 705;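 active means growth inhibition above 25% in both replicates, a cutoff set 3 SD above the mean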). The settings on record: OD615, 24 h, at 10 µM, stronger effect = higher value.
Experiment [7] in a line: Restrictive medium S. cerevisiae growth inhibition, OD615, pilot screen of yeast lifespan reduction project, restrictive growth control (AID 706;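 active means growth inhibition above a set limit, 3 SD over mean compound inhibition, in both replicates, cut at about 43% in these data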;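 further: modified DeaD lifespan yeast strain shifted to restrictive glucose medium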). The settings on record: OD615, 48 h, at 10 µM, stronger effect = higher value.
A short description of experiment [8]: viability gain of MRP-1-high H69AR cells under doxorubicin, pilot screen, MRP-1 activator project, CellTiter-Glo, duplicate (AID 807;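 active means viability increase at or above a cutoff of the median across tested compounds plus 3 SD, cut at about 8.5% in these data, passing the limit was not always enough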;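 further: compound pretreatment 18-22 h then 72 h combined with doxorubicin; 0% = doxorubicin alone and 100% = vehicle without doxorubicin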). The settings on record: H69AR viability with doxorubicin, CellTiter-Glo luminescence; at 10 µM; stronger effect = higher value.
Experiment [9] is described as follows: growth suppression of beta-catenin knockout HCT116, pilot screen, human colon tumor cells (AID 823;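 active means cell viability at or below a set limit in both duplicate runs, the limit being the all-compound median minus 4 SD, cut at about 23% in these data, passing the limit was not always enough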;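 further: 0% = wells killed by 20 µM Hyamine and 100% = untreated DMSO cell wells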). The settings on record: CellTiter-Glo, 60 h, at 10 µM, stronger effect = lower value.
Experiment [10] in a line: growth suppression of PTEN-deleted HCT116, pilot screen, cell-based, HCT116 clonal line, CellTiter-Glo (AID 824;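 active means viability at or below 27.92% in each of two runs, the all-compound median minus 4 SD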;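 further: 0% = 20 µM Hyamine control and 100% = vehicle cell control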). The settings on record: 60 h, at 10 µM, stronger effect = lower value.
Experiment [11] is described as follows: inhibitors of the yeast RAM network, pilot screen, dse1pr::URA3 reporter, 5-FOA selection (AID 869;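 active means inhibition over a set limit, the all-compound mean plus 3 SD, in both replicate runs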;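 further: 0% = DMSO wells with no growth and 100% = 10 µM 1-NA-PP1 with full growth; RAM network block rescues cells from 5-FOA so hits raise OD615 growth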). The settings on record: S. cerevisiae dse1pr::URA3 5-FOA growth, OD615, 2 d; at 10 µM; stronger effect = higher value; strain carries analog-sensitive mutant Cbk1 kinase.
The nature of experiment [12]: RAM signaling pathway blockade in yeast – S. cerevisiae, Pdr1DBD-CYC8 efflux-inhibited sensitized strain, primary screen (AID 1298;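 active means RAM network inhibition above 8.4% in each of two replicates, 3 SD over the compound average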;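 further: 0% = DMSO untreated cells without growth and 100% = 10 µM 1-NA-PP1 full growth; higher means more yeast growth rescued from 5-FOA killing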). The settings on record: S. cerevisiae cbk1-as DSE1-URA3 strain, 5-FOA growth OD615, 2 d; at 50 µM; stronger effect = higher value.
Setting [13] is: H69AR cells + 2 uM doxorubicin, measured here: viability with 2 uM doxorubicin, stronger effect = lower value.
Where [14] appears, read: H69AR cells, compound alone cytotoxicity.

Results filed as inconclusive are left out. Calls of active or inactive are those of the source.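 How the source made its calls, unless noted: active means viability at or under a set limit in both replicates, limit being median viability minus 3 SD (cut at about 48% in these data, passing the limit was not always enough); inconclusive means at or under the limit in just one replicate; inactive means at or above the limit in both replicates.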

By viability is commonly meant a read-out of living cells in per cent, often relative to untreated cells. Usually inhibition stands for the drop in the measured response relative to a control, in per cent. `O=C(CN1C(=O)NC(Cc2ccccc2)C1=O)Nc1ccccc1` (stereo not given): the viability in experiment [1] is 101% (inactive); in [2], 96.7% (inactive); in experiment [3] (setting [13]), 96.9%; in experiment [3] (setting [14]), 96.7%; in experiment [9], 97.8% (inactive); in [10] it was 94.6% (inactive). In [3] (H69AR cells + 2 uM doxorubicin), the differential viability (reversal) was -0.17% (inactive). In addition, the inhibition was -1.17% (inactive) in [4], -0.63% (inactive) in [5] and 1.85% (inactive) in experiment [11]. In addition, the growth inhibition in experiment [6] was -11.6% (inactive); in experiment [7], -16.5% (inactive). For the same molecule, in experiment [8], the viability increase is 1.83% (inactive). Further, the RAM network inhibition in [12] was 0.35% (inactive).

Regarding `Cc1ccc(C)c(NC(=O)C2CCC(C)(C(=O)O)C2(C)C)c1` (stereo not given), the viability was 98.8% (inactive) in experiment [1]; 97.8% (inactive) in experiment [2]; 92.1% in experiment [3] (setting [13]); 97.8% in experiment [3] (setting [14]); 97% (inactive) in experiment [9]; 99% (inactive) in experiment [10]. In addition, in experiment [3] (H69AR cells + 2 uM doxorubicin), the differential viability (reversal) was 5.67% (inactive). Further, the inhibition was 2.08% (inactive) in experiment [4], -0.79% (inactive) in experiment [5] and 0.355% (inactive) in experiment [11]. Moreover, the growth inhibition in [6] is -12.8% (inactive); in [7], -13.8% (inactive). Moreover, the viability increase in experiment [8] was -1.13% (inactive). In addition, in [12], the RAM network inhibition was 0.93% (inactive).

For the molecule `O=C1CC(c2ccco2)CC(O)=C1C=NCCN1CCNCC1` (stereo not given), the viability was 103% (inactive) in [1]; 95.6% (inactive) in experiment [2]; 92.3% in [3] (setting [13]); 95.6% in experiment [3] (setting [14]); 91% (inactive) in experiment [9]; 101% (inactive) in experiment [10]. Further, the differential viability (reversal) in [3] (H69AR cells + 2 uM doxorubicin) is 3.35% (inactive). The inhibition in experiment [4] was 0.13% (inactive); in experiment [5], 5.56% (inactive); in experiment [11], 0.405% (inactive). Further, the values for the growth inhibition in [6] and in experiment [7] were -10.2% (inactive) and 3.51% (inactive), respectively. For the same molecule, the viability increase in [8] is 0.26% (inactive). Further, in experiment [12], the RAM network inhibition is 1.52% (inactive).

For `O=C(NCCN1CCN(c2ccccc2)CC1)c1ccc(NC(=O)C2CCCO2)cc1` (stereo not given), the viability in [1] is 96.9% (inactive); in experiment [2] it was 108% (inactive); in [3] (setting [13]), 100%; in experiment [3] (setting [14]) it was 108%; in experiment [9] it was 95.6% (inactive); in [10], 101% (inactive). Besides, in experiment [3] (H69AR cells + 2 uM doxorubicin), the differential viability (reversal) is 8.13% (inactive). Further, the results for the inhibition in experiment [4], in experiment [5] and in experiment [11] were -3.82% (inactive), -0.48% (inactive) and 1.66% (inactive), respectively. Besides, the growth inhibition in experiment [6] was -5.63% (inactive); in [7] it was -8.76% (inactive). In addition, the viability increase in experiment [8] was -1.13% (inactive). In addition, in experiment [12], the RAM network inhibition was 2.86% (inactive).

Turning to `COc1cccc(N2CCN(c3c4c(nc5ncnn35)CCC4)CC2)c1`, the viability in [1] was 68.7% (inactive); in experiment [2] it was 86.9% (inactive); in experiment [3] (setting [13]), 76.5%; in [3] (setting [14]) it was 86.9%; in experiment [9], 77.5% (inactive); in experiment [10] it was 92.9% (inactive). Also, the differential viability (reversal) in [3] (H69AR cells + 2 uM doxorubicin) was 10.4% (inactive). The inhibition in [4] was -4.55% (inactive); in experiment [5], 8.73% (inactive); in experiment [11], 0.465% (inactive). Besides, the results for the growth inhibition in experiment [6] and in [7] were -0.38% (inactive) and 16.8% (inactive), respectively. Moreover, in experiment [8], the viability increase was -1.17% (inactive). In addition, in [12], the RAM network inhibition was 4.78% (inactive).

For `COc1cc2[nH]c(=O)n(CCCCCC(=O)NCCCN3CCCC3=O)c(=O)c2cc1OC`, the viability was 103% (inactive) in [1]; 104% (inactive) in experiment [2]; 92.9% in experiment [3] (setting [13]); 104% in experiment [3] (setting [14]); 103% (inactive) in [9]; 104% (inactive) in [10]. Also, in experiment [3] (H69AR cells + 2 uM doxorubicin), the differential viability (reversal) was 11.6% (inactive). Moreover, the inhibition in [4] is -5.39% (inactive); in [5], -0.32% (inactive); in experiment [11] it was 1.91% (inactive). Moreover, the growth inhibition in experiment [6] was -1.87% (inactive); in [7] it was -4% (inactive). Further, in [8], the viability increase was 1.13% (inactive). Besides, the RAM network inhibition in experiment [12] was 6.37% (inactive).

Take `Cc1ccc(S(=O)(=O)c2nc(-c3ccco3)oc2SCC(=O)NCC2CCCO2)cc1` (stereo not given): the viability in experiment [1] is 101% (inactive); in [2], 92.8% (inactive); in [3] (setting [13]), 86.4%; in experiment [3] (setting [14]), 92.8%; in experiment [9] it was 101% (inactive); in experiment [10], 104% (inactive). For the same molecule, in experiment [3] (H69AR cells + 2 uM doxorubicin), the differential viability (reversal) is 6.32% (inactive). Also, the inhibition in experiment [4] is -0.13% (inactive); in experiment [5], -3.02% (inactive); in experiment [11], 1.47% (inactive). Further, the growth inhibition in [6] is 0.025% (inactive); in experiment [7], 0.35% (inactive). The viability increase in experiment [8] is -2.88% (inactive). For the same molecule, the RAM network inhibition in [12] is 2.72% (inactive).

For `N#C/C(C(=O)c1ccccc1)=C1/CCCN1`, the viability in [1] was 95.8% (inactive); in [2] it was 97.2% (inactive); in experiment [3] (setting [13]) it was 91.5%; in experiment [3] (setting [14]) it was 97.2%; in [9], 108% (inactive); in experiment [10] it was 105% (inactive). In experiment [3] (H69AR cells + 2 uM doxorubicin), the differential viability (reversal) is 5.69% (inactive). The values for the inhibition in [4], in [5] and in experiment [11] were -1.04% (inactive), 5.08% (inactive) and 1.44% (inactive), respectively. The growth inhibition in [6] is -10.5% (inactive); in experiment [7] it was -8.62% (inactive). In [8], the viability increase is 2.34% (inactive). In addition, the RAM network inhibition in [12] was 1.34% (inactive).

`Cc1nnc(N(Cc2ccco2)C(=O)c2cccc(C#N)c2)s1`: the viability in experiment [1] was 84.1% (inactive); in [2], 94.6% (inactive); in experiment [3] (setting [13]) it was 97.9%; in experiment [3] (setting [14]), 94.6%; in experiment [9] it was 103% (inactive); in experiment [10], 98.5% (inactive). Also, in [3] (H69AR cells + 2 uM doxorubicin), the differential viability (reversal) was -3.37% (inactive). Further, the inhibition was -1.69% (inactive) in experiment [4], -6.35% (inactive) in experiment [5] and 1.8% (inactive) in experiment [11]. Also, the growth inhibition in experiment [6] was -6.52% (inactive); in [7], 6.42% (inactive). Also, in experiment [8], the viability increase was -0.66% (inactive). Moreover, the RAM network inhibition in [12] was 4.13% (inactive).

Regarding `O=c1cc(-c2ccco2)oc2ccc(Cl)cc12`, the viability is 111% (inactive) in [1]; 98.4% (inactive) in experiment [2]; 85.9% in experiment [3] (setting [13]); 98.4% in [3] (setting [14]); 96.9% (inactive) in [9]; 98.2% (inactive) in experiment [10]. In experiment [3] (H69AR cells + 2 uM doxorubicin), the differential viability (reversal) is 12.5% (inactive). The inhibition was -2.6% (inactive) in [4], 4.76% (inactive) in [5] and 0.61% (inactive) in experiment [11]. The growth inhibition in experiment [6] is -19.4% (inactive); in experiment [7], -2.54% (inactive). Further, the viability increase in experiment [8] was -2.08% (inactive). In addition, the RAM network inhibition in [12] is 6.02% (inactive).
